Shown is part of a subset that was picked to be rich in hits.
IDH1 mut inh: IDH1 R132H (human) inhibition. O75874. IDH1 R132H reductase, diaphorase/resazurin fluorescence, 60 min. inhibition, % at 10 µM. hit rate 0.18% among 70,000. AID 624101; in the data active = inhibition above about 34%;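 also: 0% = DMSO and 100% = no enzyme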
Active calls of the source: *.

SMILES | IDH1 mut inh
N#CC(C#N)=Cc1cc(O)c(O)c(O)c1 | 33.3*
N#CC(C#N)=Cc1ccc(O)cc1 | 0.6
CC(C)(C)ONC(=O)CN=[N+]=[N-] | 0.3
